KCNQ2 block: inhibitors of rat KCNQ2 potassium channel; O88943; CHO-K1 KCNQ2, FluxOR thallium flux, 20 min; hits give low values; B-score at 10 µM; hit rate 1.1% among 310,000; AID 2156;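 active means fluorescence ratio B-score at most minus 3 library SDs, with starting brightness B-score within 2 library SDs, cut at about -5.5 in these data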
KCNQ2 enhance: enhances the rat KCNQ2 potassium channel; O88943; CHO-K1 KCNQ2, FluxOR thallium flux fluorescence; hits give high values; B-score at 10 µM; hit rate 0.54% among 310,000;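 active means fluorescence ratio B-score at least 3 SD of library B-scores, with initial fluorescence B-score within 3 of them, cut at about 5.3 in these data; same plate scores as AID 2156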;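 further: B-score of peak minus minimum over baseline fluorescence ratio after K+ and Tl+ stimulus; positive B-score means potentiation of KCNQ2 with more thallium influx and brighter signal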
Kir21 conf inh: confirmation of mouse Kir2.1 potassium channel inhibitors | shares compounds with KCNQ2 enhance | Kir2.1-expressing cells, FluxOR thallium flux fluorescence; hits give low values | Tl flux remaining, % of negative control (hits give low values), % at 10 µM | hit rate 41% among 2,300;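 active means Primary-screen hit whose thallium flux fell at least 3 control SD below untreated wells in both duplicates, with normal baseline fluorescence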;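 further: 0% = blank wells without stimulus and 100% = stimulated no-compound controls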
Target sequence (P35561 whole entry, looked up): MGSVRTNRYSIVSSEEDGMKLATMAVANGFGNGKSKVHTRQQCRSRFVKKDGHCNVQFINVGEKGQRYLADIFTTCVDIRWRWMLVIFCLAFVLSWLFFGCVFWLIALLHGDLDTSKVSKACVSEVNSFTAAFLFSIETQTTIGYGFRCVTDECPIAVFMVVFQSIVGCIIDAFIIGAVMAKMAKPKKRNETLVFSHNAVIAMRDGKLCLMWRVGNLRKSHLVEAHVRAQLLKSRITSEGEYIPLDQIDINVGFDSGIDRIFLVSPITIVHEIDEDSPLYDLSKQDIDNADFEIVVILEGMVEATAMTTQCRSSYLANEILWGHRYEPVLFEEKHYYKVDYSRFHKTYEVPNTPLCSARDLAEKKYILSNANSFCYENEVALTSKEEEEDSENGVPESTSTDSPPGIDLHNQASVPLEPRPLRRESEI
HEK293 Tl flux: counter-screen for Kir2.1 inhibitors: effect in parental HEK293 cells. hit rate 19% among 2,300. FluxOR signal as % of negative control (100 = no effect), % at 10 µM. shares compounds with KCNQ2 enhance. FluxOR thallium flux fluorescence; 0% = unstimulated blank wells;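 active means dye signal at least 3 control SD above or below untreated wells in both duplicates, raw fluorescence within 3, either direction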;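 further: percent is based on the flux ratio of peak minus minimum fluorescence over baseline F0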
CHO-K1 Tl ctr: parental CHO-K1 activity in KCNQ2 potentiator counter-screen; parental CHO-K1 cells, FluxOR thallium flux fluorescence; zero = vehicle mean+3SD, 100% = vehicle-minus-blank window; shares compounds with KCNQ2 enhance; activity increase over 3SD of controls, % at 10 µM; hit rate 43% among 1,200; AID 2282;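 active means signal rise of at least 3 SD above the untreated control mean, in both duplicate wells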;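 further: counter screen of KCNQ2 potentiator hits so any rise reflects channel-independent effects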
KCNQ1 sel pot: selectivity of KCNQ2 potentiators: effect on human KCNQ1 | shares compounds with KCNQ2 enhance | CHO KCNQ1 stable, FluxOR thallium flux fluorescence; beyond 3SD, as % of vehicle-control signal | activation over 3SD threshold, % at 10 µM | hit rate 28% among 1,200 | AID 2283;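 active means fluorescence ratio rise of at least 3 SD of vehicle wells above their mean, in both replicate wells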;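 further: 0% = vehicle mean plus 3 SD and 100% = vehicle minus unstimulated blank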
KCNQ2 pot conf: confirmation of rat KCNQ2 potassium channel potentiators; shares compounds with KCNQ2 enhance; CHO-KCNQ2 cells, FluxOR thallium flux fluorescence; potentiation, less the hit threshold, % at 10 µM; hit rate 68% among 1,200;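 active means fluorescence ratio rising 3 SD or more over the vehicle control mean in both replicates, plus primary screen hit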;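 further: peak minus minimum thallium fluorescence divided by baseline after K/Tl stimulus; 0% = vehicle mean plus 3 SD and 100% = vehicle minus unstimulated blank difference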
Kir21 spec: tests whether KCNQ2 potentiators also affect mouse Kir2.1 | HEK293 Kir2.1, FluxOR thallium flux fluorescence | shares compounds with KCNQ2 enhance | activity over 3SD threshold, % at 10 µM | hit rate 2% among 1,200;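 active means fluorescence ratio rise of at least 3 SD above the vehicle-control mean, seen in both replicates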;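 further: 0% = vehicle mean plus 3 SD and 100% = vehicle minus no-stimulus blank window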
KCNQ2 W236L MoA: KCNQ2 potentiators acting on retigabine-insensitive rat KCNQ2 W236L mutant; shares compounds with KCNQ2 enhance; CHO KCNQ2-W236L, automated patch clamp current; current increase over 3SD of negative controls (%), hits give high values, % at 25 µM; hit rate 10% among 940; AID 2558;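 active means current increase at least 3 SD of the untreated controls above them in both duplicate recordings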
* hit, by the source's call; i = inactive; nt = no result shown; ! = repeats disagree. A selection: hits, their analogues and other compounds. The true share with any hit is near 1.6%.

SMILES	KCNQ2 block	KCNQ2 enhance	Kir21 conf inh	HEK293 Tl flux	others
COC(=O)Cc1ccc(NC(=S)N2CCCC(CO)C2)cc1 (stereo not given)	i	1	nt	nt
O=C(COC(=O)Cc1ccccc1F)Nc1cccc(S(=O)(=O)NC2=NCCCCC2)c1	i	0.24	nt	nt
CN1CCN(C2=Cc3ccccc3Sc3cc(F)ccc32)CC1	i	nt	57%*	i
O=c1c(Cl)c(Cl)cnn1Cc1nnc(-c2ccccc2Br)o1	i	5.5*	i	i	CHO-K1 Tl ctr=41*;KCNQ1 sel pot=-12;KCNQ2 pot conf=12*;Kir21 spec=-34;KCNQ2 W236L MoA=i
Cc1ccccc1OCC(O)CN1C(=O)c2ccccc2C1=O (stereo not given)	i	nt	nt	nt
COc1ccc(-c2cc(C(=O)Nc3c(F)cc(F)cc3Br)no2)cc1	i	nt	nt	nt
CCCCCC1CCC(C(=O)NCCN2CCOCC2)CC1 (stereo not given)	i	1.6	nt	nt
CCOC(=O)CC1COCCN1C(=O)c1ccc2oc(Cc3ccccc3)nc2c1 (stereo not given)	i	nt	nt	nt
O=C(O)Cc1coc2ccc3ccccc3c12	i	0.01	nt	nt
CC1(C(=O)O)CCC(C(=O)NNC(=O)c2ccccc2Cl)C1(C)C (stereo not given)	i	4.1	nt	nt
NC(=O)COC(=O)[C@@H]1CC(O)CN1S(=O)(=O)c1ccc2c(c1)OCCO2 (stereo not given in full)	i	0.04	nt	nt
COc1ccc(C(=O)N/C(=C\c2ccccc2)C(=O)Nc2ccc(C(=O)O)cc2)cc1	i	0.57	nt	nt
CC1CN(c2ccc([N+](=O)[O-])c(NCCOc3ccc(Cl)cc3)c2)CC(C)N1 (stereo not given)	-7*	-7	67%*	i
COc1ccc(C2CC(=O)OC3=C2C(=O)CC(C)(C)C3)c(OC)c1 (stereo not given)	i	0.09	nt	nt
CN(CC(=O)NCCc1ccc(F)cc1)Cc1cccc(Cl)c1	i	nt	45%*	i
Cc1ccc(NC(=S)NCc2cccs2)cc1	i	8.9*	i	i	CHO-K1 Tl ctr=-3;KCNQ1 sel pot=-12;KCNQ2 pot conf=14*;Kir21 spec=-29;KCNQ2 W236L MoA=i
CCCCc1nc(SCC(=O)N2CCCC2)c2c(=O)n(C)c(=O)n(C)c2n1	i	8.2*	i	i	CHO-K1 Tl ctr=-22;KCNQ1 sel pot=-11;KCNQ2 pot conf=38*;Kir21 spec=-34;KCNQ2 W236L MoA=i
CCNC(=O)NC1(C(=O)N2CCC(Cc3ccccc3)CC2)CCCCC1	i	0.55	nt	nt
O=C(NNC(=S)Nc1ccccc1C(F)(F)F)c1ccc(Br)o1	i	0.04	nt	nt
Cc1cc(C)n(-c2nc3ccccc3nc2N2CCN(C(=O)c3ccc(F)cc3)CC2)n1	i	nt	nt	nt
Clc1cccc(Cl)c1Cn1cnc2c(NCc3ccco3)ncnc21	i	0.45	nt	nt
Cc1cccc(N(C)S(=O)(=O)c2c(C)noc2C)c1	i	nt	nt	nt
Cc1ccc(CNCC(O)(c2ccccc2)c2ccccc2)cc1	i	nt	42%*	i
Cc1ccc(C)c(CSCc2nc3ccccc3[nH]2)c1	i	nt	74%*	i
O=C(NC(=S)Nc1nc(-c2ccccc2)cs1)c1ccco1	i	5.4*	i	i	CHO-K1 Tl ctr=-3;KCNQ1 sel pot=81*;KCNQ2 pot conf=1.2*;Kir21 spec=-35;KCNQ2 W236L MoA=i
SMILES	KCNQ2 block	KCNQ2 enhance	Kir21 conf inh	HEK293 Tl flux	others
CCn1cc(C2=NC(C)CO2)c2ccccc21 (stereo not given)	i	0.41	nt	nt
O=C(Nc1ccncc1)C1CC1c1ccccc1 (stereo not given)	i	0.89	nt	nt
CCOc1ccc(S(=O)(=O)NCCC(=O)NCC(c2cccs2)N2CCOCC2)cc1 (stereo not given)	i	1.6	nt	nt
CCCn1c(NCc2ccccn2)nc2ccccc21	i	1.9	nt	nt
Brc1ccc(/C=N/Nc2ccc3ccccc3n2)cc1	i	1.6	nt	nt
COc1ccc([N+](=O)[O-])cc1NCc1ccco1	i	0.26	nt	nt
CCSc1nc(C2CC2)cc(-c2cccs2)c1C#N	i	nt	nt	nt
O=C(CSc1nc(O)cc(=O)[nH]1)N1CCCc2ccccc21	i	0.47	nt	nt
Cc1cc(C)c(C)c(S(=O)(=O)NCC(=O)O)c1C	i	0.38	nt	nt
CN(C)CCOCCOc1ccc(Cl)cc1C(C)(C)C	i	nt	34%*	i
O=[N+]([O-])c1ccc(O)c2ncccc12	i	8.7*	i	i	CHO-K1 Tl ctr=36*;KCNQ1 sel pot=-5;KCNQ2 pot conf=34*;Kir21 spec=-26;KCNQ2 W236L MoA=i
CC(=O)c1sc(NC(=O)c2ccc(COc3ccccc3Cl)o2)nc1C	i	0.05	nt	nt
Cc1csc(NC(=O)CSc2nc(C(C)C)nc3ccccc23)n1	i	6.2*	nt	nt	CHO-K1 Tl ctr=18*;KCNQ1 sel pot=-29;KCNQ2 pot conf=1.0*;Kir21 spec=-70;KCNQ2 W236L MoA=i
COc1ccc(C(=O)OC(COc2ccccc2)Cn2ccnc2)cc1 (stereo not given)	i	nt	54%*	i
CCOc1ccccc1OCC(=O)NCc1ccco1	i	nt	nt	nt
CCCOc1ccc(C(=O)CCN2CCCCC2)cc1	i	nt	nt	nt
CCCCCCCn1c2c(c(=N)c3c1CCC3)CCCC2	i	1.9	28%*	i
COc1ccccc1CNCc1cccc(Oc2ccccc2)c1	i	2.9	i	i
O=C(OCCN1CCOCC1)c1ccc2c(c1)OCCO2	i	nt	nt	nt
O=C(Nc1ccc(Cl)cc1)C(Cl)C(=O)c1ccccc1 (stereo not given)	i	0.25	70%*	i
O=C(O)COCC(=O)N1CCCN(c2nccc(C(F)(F)F)n2)CC1	i	nt	nt	nt
CCOc1ccc(C(=O)NC(=S)N(Cc2ccccc2)Cc2ccccc2)cc1	i	20*	i	176%*	CHO-K1 Tl ctr=-13;KCNQ1 sel pot=-10;KCNQ2 pot conf=0.5*;Kir21 spec=-35;KCNQ2 W236L MoA=i
